PubChem BioAssay (NCATS)
Several values for one entry are separate records, joined by “and”; a condition that tells them apart may be missing. Equal values may be shown once. Records with an inconclusive call do not appear. Entries that show only a call come without a potency. Activity calls are given as the source filed them. Unless noted, calls follow the shape of the dose curve; as a rule, active = well fitted curve in the direction sought with a large enough effect; inconclusive = small, poorly fitted or top-dose-only effect, or another doubt; inactive = no such curve, though single readings can be large; an effect the other way counts as inactive or inconclusive.

Tests used:
[1] = target: Ferritin light chain (Equus caballus) (UniProt P02791); assay: qHTS Validation Assay for Identification of Novel General Anesthetics (AID 2323); also: series mostly up to about 77 µM
Sequence of Ferritin light chain (Equus caballus) (P02791 2-175 limits assumed): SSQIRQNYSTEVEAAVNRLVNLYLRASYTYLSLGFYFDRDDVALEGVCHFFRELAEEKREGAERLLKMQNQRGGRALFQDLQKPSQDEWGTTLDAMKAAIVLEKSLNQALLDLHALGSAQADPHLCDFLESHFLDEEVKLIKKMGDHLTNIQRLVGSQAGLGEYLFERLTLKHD
Summary of the method: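 Fluorescence at 535 nm (excitation 380 nm) reported loss of 1-AMA binding to horse-spleen apoferritin (10 uM) in PBS with 50% saturated 1-aminoanthracene, after 10 min room-temperature incubation with compound; values from Hill fits of normalized response.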

[2] = Validation screen for small molecules that induce genotoxicity in human embryonic kidney (HEK293T) cells expressing luciferase-tagged ELG1 (AID 493106)
Summary of the method: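 In this validation screen, increased ELG1-luciferase signal flags compounds causing genetic stress. HEK293T reporter cells are treated 16 hr (37 °C, 5% CO2), developed with ONE-Glo for 30 min at room temperature, and imaged on a CCD-based reader.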

[3] = target: Bile acid receptor (Homo sapiens) (UniProt Q96RI1); assay: qHTS assay for small molecule agonists of farnesoid X receptor signaling (AID 588527; calls by dose curve; also: series mostly up to about 77 µM); details: HEK293T FXR-UAS-bla, beta-lactamase ratio, 16 h; activation: stronger effect = higher value
Sequence of Bile acid receptor (Homo sapiens) (Q96RI1 whole entry, looked up): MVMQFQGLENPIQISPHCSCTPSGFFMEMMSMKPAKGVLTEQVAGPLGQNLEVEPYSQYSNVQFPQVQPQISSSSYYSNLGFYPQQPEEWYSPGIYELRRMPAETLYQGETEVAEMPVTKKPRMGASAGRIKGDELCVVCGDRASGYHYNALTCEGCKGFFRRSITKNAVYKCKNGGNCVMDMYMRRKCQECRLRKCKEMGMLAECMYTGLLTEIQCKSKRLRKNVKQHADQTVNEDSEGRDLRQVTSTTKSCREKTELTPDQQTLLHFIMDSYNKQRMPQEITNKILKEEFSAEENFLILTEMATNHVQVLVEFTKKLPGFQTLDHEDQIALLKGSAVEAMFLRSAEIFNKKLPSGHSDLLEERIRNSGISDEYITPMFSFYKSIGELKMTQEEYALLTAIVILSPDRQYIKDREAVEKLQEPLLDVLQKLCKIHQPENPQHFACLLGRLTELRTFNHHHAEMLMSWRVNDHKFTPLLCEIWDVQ
Summary of the method: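 FXR-UAS-bla HEK293T, 10% dialyzed FBS; cpds up to 92 uM titration, 16 h 37 C; CCF4 dye 2 h RT; fluorescence. Normalized to chenodeoxycholic acid 100 uM (100%) and DMSO (0%); Hill fit gives EC50, efficacy.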

[4] = VSVG counterscreen qHTS to identify inhibitors of SARS-CoV-2 cell entry (AID 1645847; calls by dose curve; also: potency is read from the fitted curve at half-maximal effect; nearly all actives have a fitted effect of over 65% in size)
Summary of the method: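 Luminescence from a luciferase reporter, normalised to bald particle and VSV-G pseudotyped particle wells, is the read-out. Cells are HEK293 expressing human ACE2, exposed to compound 1 h before a 48 h particle infection at 37 °C.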

[5] = Cytometry Cell-Based qHTS for Inhibitors of the mTORC1 Signaling Pathway in MEF cells (AID 2668); also: potency is read from the fitted curve at half-maximal effect
Summary of the method: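 Tsc2-/-, p53-/- MEFs re-expressing WT Tsc2; cpd 24 hrs, 37 degree Celsius; PFA fix, Alexa-488 p-rpS6 (Ser235/236) Ab 2 hrs RT, PI counterstain; Acumen 488nm scan; p-S6/PI ratio → % positive cells; PI count = viability.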

[6] = target: Thioredoxin reductase 1, cytoplasmic (Rattus norvegicus) (UniProt O89049); assay: qHTS Assay for Inhibitors of Mammalian Selenoprotein Thioredoxin Reductase 1 (TrxR1) (AID 488773); details: Potency: inhibition; also: nearly all actives have a fitted effect of over 40% in size; also: potency is read from the fitted curve at half-maximal effect
Sequence of Thioredoxin reductase 1, cytoplasmic (Rattus norvegicus) (O89049 whole entry, looked up): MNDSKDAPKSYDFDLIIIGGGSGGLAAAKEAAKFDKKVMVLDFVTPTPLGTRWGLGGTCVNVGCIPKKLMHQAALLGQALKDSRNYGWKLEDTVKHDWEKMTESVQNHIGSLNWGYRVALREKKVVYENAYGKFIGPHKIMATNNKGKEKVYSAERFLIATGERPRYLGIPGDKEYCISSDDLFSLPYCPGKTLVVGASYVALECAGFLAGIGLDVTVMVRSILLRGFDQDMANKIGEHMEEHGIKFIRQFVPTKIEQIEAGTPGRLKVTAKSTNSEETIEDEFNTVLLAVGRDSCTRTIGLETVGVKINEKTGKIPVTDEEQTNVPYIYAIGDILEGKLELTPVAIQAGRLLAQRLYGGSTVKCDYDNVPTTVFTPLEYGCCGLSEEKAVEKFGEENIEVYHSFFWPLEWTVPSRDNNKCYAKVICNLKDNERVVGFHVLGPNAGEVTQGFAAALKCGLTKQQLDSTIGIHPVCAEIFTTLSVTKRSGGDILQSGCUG
Summary of the method: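 Inhibition is scored from the loss of NADPH fluorescence between first and last reads of an 8-min kinetic run. Selenite (400 uM) was the substrate, added after 15 min compound preincubation at room temperature.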

[7] = qHTS for Activators of Parkin Expression: LOPAC Validation Assay (FLuc Reporter) (AID 720573)
Summary of the method: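 Cells seeded, 24 h; compounds pinned, 7-pt dose response; 24 h at 37 C/5% CO2; volume reduced; FLuc reagent 10 min RT; luminescence read. Normalization: DMSO = 0, positive control = 100%.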

[8] = Cell Viability - LYMP2-020 (AID 986); also: series mostly up to about 92 µM; nearly all actives have a fitted effect of over 55% in size
Summary of the method: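 Cells at 2500 per well receive a 24 hr compound exposure at 37 C. Viability is measured as ATP-dependent luciferase luminescence, with AC50 modeled from qHTS concentration-response curves.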

[9] = target: Vitamin D3 receptor (Homo sapiens) (UniProt P11473); assay: qHTS assay for small molecule antagonists of vitamin D receptor signaling (AID 588541; calls by dose curve;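 also: receptor activated by calcitriol during compound treatment; series mostly up to about 77 µM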)
Sequence of Vitamin D3 receptor (Homo sapiens) (P11473 whole entry, looked up): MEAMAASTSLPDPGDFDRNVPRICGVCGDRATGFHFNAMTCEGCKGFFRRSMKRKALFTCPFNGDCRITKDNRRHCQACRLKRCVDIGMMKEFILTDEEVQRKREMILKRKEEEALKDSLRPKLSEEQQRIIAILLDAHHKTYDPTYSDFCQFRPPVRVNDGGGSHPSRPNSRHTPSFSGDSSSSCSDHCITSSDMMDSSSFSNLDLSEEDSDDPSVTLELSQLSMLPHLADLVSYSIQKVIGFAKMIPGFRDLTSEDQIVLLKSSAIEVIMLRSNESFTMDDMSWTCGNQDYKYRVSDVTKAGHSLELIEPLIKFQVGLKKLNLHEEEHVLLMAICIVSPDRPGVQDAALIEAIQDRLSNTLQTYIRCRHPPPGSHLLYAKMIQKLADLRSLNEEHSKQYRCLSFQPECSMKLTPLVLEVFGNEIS
Summary of the method: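 VDR-UAS-bla HEK293T cells (2000/well, 2% charcoal-stripped FBS) were treated with titrated compounds plus 1-alpha,25-dihydroxyvitamin D3 (50 nM or 3 nM final) for 16 h at 37 C. CCF4 beta-lactamase fluorescence was read; Hill fits gave IC50.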

[10] = target: Vitamin D3 receptor (Homo sapiens) (UniProt P11473); assay: qHTS assay for small molecule agonists of vitamin D receptor signaling (AID 588543; calls by dose curve)
Summary of the method: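 Reporter cells (HEK293T, VDR-UAS-bla) were seeded in medium with 2% charcoal-stripped serum and incubated 5 h, then compounds in concentration series were added for 16 h at 37 °C. Stimulation was scaled between DMSO basal and 50 nM 1α,25-dihydroxyvitamin D3.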

[11] = target: Mitogen-activated protein kinase 10 (Mus musculus) (UniProt Q61831); assay: JNK3 AlphaScreen Assay (AID 530; active = well fitted curve in either direction with a large enough effect, not every such curve was filed as active;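 also: kinase came from lysate of stimulated human HepG2 cells; signal reports phosphorylation of biotinylated GST-cJun 1-79 at Ser73 with 10 µM ATP; series mostly up to about 57 µM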)
Summary of the method: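 Biotinylated GST-cJun(1-79) served as substrate for JNK3 in HepG2 lysates stimulated with IL-1beta and TNF-alpha. ATP was 10 uM final, pH 7.6. Ser73 phosphorylation was quantified by AlphaScreen (680 nm excitation).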

[12] = target: Estrogen receptor (Homo sapiens) (UniProt P03372); assay: qHTS assay for small molecule antagonists of estrogen receptor alpha signaling (AID 588513; active = well fitted curve in the direction sought with a large enough effect in the signal ratio, with a control signal flat, not every such curve was filed as active; the % refers to the signal ratio)
Sequence of Estrogen receptor (Homo sapiens) (P03372 whole entry, looked up): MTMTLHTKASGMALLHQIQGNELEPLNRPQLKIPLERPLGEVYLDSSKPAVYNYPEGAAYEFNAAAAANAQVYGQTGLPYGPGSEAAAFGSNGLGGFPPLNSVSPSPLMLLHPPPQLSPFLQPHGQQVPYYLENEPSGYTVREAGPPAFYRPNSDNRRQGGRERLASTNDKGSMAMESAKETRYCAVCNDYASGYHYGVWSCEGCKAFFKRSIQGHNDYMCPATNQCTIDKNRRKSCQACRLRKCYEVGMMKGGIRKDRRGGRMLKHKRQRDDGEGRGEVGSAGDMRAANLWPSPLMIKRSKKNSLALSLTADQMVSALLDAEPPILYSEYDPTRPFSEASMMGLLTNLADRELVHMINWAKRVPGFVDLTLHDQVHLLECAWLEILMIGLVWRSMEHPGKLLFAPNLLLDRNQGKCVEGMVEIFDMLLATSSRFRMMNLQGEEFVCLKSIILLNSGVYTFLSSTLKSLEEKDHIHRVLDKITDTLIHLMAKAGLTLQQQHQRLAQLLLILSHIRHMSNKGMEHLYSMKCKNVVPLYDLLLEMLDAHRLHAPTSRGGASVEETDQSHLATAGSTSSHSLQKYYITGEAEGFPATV
Summary of the method: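 Fluorescence from CCF4 substrate after 2 h at room temperature gave reporter activity; cells had been exposed to compound and 0.5nM 17-beta-estradiol for 18 h at 37 C. Hill-equation fitting yielded IC50 and maximal response.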

[13] = target: Bile acid receptor (Homo sapiens) (UniProt Q96RI1); assay: qHTS assay for small molecule antagonists of farnesoid X receptor signaling (AID 588526; calls by dose curve)
Summary of the method: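 Concentration-response titrations were fitted to the Hill equation for half-maximal inhibition and maximal response, with data normalised to 50 uM chenodeoxycholic acid and DMSO control wells. Cells: FXR-UAS-bla HEK293T, dialyzed FBS.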

[14] = target: Glucocorticoid receptor (Homo sapiens) (UniProt P04150); assay: qHTS assay for small molecule agonists of glucocorticoid receptor signaling (AID 588532; active = well fitted curve in the direction sought with a large enough effect in the signal ratio, with a control signal flat; the % refers to the signal ratio); details: HeLa MMTV-bla, beta-lactamase ratio, agonist, 18 h; stronger effect = higher value; percent of dexamethasone control, DMSO zero
Sequence of Glucocorticoid receptor (Homo sapiens) (P04150 whole entry, looked up): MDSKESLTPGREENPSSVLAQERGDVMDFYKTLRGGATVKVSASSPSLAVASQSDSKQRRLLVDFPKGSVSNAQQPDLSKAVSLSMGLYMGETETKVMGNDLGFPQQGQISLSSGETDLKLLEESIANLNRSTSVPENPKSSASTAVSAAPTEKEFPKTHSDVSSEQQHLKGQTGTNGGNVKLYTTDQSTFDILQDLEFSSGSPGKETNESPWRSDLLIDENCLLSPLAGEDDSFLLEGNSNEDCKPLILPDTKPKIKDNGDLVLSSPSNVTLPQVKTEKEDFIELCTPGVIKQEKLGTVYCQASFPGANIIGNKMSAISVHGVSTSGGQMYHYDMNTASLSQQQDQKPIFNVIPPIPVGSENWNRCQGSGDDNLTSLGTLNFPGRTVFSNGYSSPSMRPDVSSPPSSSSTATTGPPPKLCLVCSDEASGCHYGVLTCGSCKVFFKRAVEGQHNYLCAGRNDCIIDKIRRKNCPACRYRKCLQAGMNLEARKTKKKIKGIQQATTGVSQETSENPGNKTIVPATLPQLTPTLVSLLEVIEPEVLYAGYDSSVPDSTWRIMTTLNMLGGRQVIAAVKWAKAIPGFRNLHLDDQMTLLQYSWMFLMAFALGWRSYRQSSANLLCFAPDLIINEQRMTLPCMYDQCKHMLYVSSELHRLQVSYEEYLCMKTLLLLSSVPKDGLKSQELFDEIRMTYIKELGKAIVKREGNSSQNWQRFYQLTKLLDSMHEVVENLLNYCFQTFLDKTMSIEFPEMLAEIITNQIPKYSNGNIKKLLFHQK
Summary of the method: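 Titration series, up to 92 uM, applied to GRE-bla HeLa cells for 18 h at 37 C. Detection by CCF4 FRET substrate after 2 h at RT.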

[15] = qHTS assay for small molecule agonists of retinoid X receptor alpha signaling (AID 588544; calls by dose curve); details: HEK293T RXRa-UAS-bla, beta-lactamase reporter, 18 h; 530 nm emission
[16] = target: Retinoic acid receptor RXR-alpha (Homo sapiens) (UniProt P19793); assay: as above
Sequence of Retinoic acid receptor RXR-alpha (Homo sapiens) (P19793 whole entry, looked up): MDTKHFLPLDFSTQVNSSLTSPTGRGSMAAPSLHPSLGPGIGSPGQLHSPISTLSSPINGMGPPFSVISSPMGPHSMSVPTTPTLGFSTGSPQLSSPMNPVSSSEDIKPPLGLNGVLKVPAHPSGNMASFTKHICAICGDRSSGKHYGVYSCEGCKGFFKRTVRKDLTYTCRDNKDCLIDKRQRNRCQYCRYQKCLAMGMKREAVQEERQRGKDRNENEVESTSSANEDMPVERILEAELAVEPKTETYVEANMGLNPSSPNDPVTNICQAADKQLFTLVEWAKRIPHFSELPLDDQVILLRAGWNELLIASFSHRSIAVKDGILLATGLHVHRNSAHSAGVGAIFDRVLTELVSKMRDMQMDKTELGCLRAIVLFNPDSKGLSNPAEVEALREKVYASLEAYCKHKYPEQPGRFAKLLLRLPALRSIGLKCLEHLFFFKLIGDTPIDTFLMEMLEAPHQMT

[17] = qHTS assay for environmental chemicals that activate the Aryl hydrocarbon Receptor (AhR) signaling pathway (AID 651777); details: 1A2-DRE human hepatoma cells, luciferase, 24 h; activation: stronger effect = higher value; also: nearly all actives have a fitted effect of over 15% in size
Summary of the method: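 Human hepatoma 1A2-DRE cells stably carrying a DRE/CYP1A2 promoter–luciferase reporter, 1,200 cells/well, exposed to compound 24 hr at 37 C. Luciferase read by One-Glo luminescence after 30 min at room temperature; increased signal marks AhR activation.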

[18] = target: Nuclear receptor subfamily 1 group I member 2 (Rattus norvegicus) (UniProt Q9R1A7); assay: qHTS assay for small molecule activators of the rat pregnane X receptor (rPXR) signaling pathway (AID 651751; call rule not given here); details: rPXR reporter cells, luciferase (One-Glo), 24 h
Sequence of Nuclear receptor subfamily 1 group I member 2 (Rattus norvegicus) (Q9R1A7 whole entry, looked up): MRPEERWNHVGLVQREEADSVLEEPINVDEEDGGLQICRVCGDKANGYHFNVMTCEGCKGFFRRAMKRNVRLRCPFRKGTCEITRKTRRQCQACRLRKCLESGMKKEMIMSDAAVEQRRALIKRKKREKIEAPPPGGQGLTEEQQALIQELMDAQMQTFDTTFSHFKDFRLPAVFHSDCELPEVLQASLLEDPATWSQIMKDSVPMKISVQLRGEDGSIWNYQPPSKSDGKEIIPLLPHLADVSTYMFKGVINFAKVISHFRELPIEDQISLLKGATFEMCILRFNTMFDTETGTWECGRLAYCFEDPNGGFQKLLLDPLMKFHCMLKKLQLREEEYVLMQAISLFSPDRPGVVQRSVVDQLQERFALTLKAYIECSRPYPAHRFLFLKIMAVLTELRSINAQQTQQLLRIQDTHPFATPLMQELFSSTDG

[19] = qHTS assay for small molecule activators of the human pregnane X receptor (PXR) signaling pathway (AID 720659; call rule not given here)
[20] = qHTS for differential inhibitors of proliferation of Plasmodium falciparum line GB4 (AID 1816); details: Potency: Plasmodium falciparum GB4 proliferation inhibition;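 also: potency is read from the fitted curve at half-maximal effect; parasite growth measured after 72 h incubation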

For `Nc1nc(N)c2nc(CNc3ccc(C(=O)NC(CCC(=O)O)C(=O)O)cc3)cnc2n1` (stereo not drawn), the outcome [1] was “inactive”, the outcome [2] was “inactive” and the activation [3] was 1.76% (inactive).

With `Oc1ccc(-c2nc(-c3ccc(F)cc3)c(-c3ccncc3)[nH]2)cc1` the Potency [4] was 3.04 µM (active).

For `Cc1cnc(CNC(=O)c2c(=O)c3ccc(N4CCCN(C)CC4)nc3n3c2sc2ccccc23)cn1`, the Potency [4] was 3.12 µM (active).

With `Cc1ccccc1C(=O)c1ccc(Nc2ccc(Br)cc2N)cc1Cl` the Potency [4] was 24.1 µM (active).

In the case of `Nc1nc2ccc(Cl)cc2c2nc(-c3ccco3)nn12`, the outcome [1] is reported as “inactive” and the Potency [5] is reported as 5.85 µM (active).

For `Oc1ccccc1O`, the Potency [5] was 10.4 µM (active), the Potency [6] was 11.9 µM (active) and the outcome [7] was “inactive”.

In the case of `Nc1nc2[nH]c(=O)cnc2c(=O)[nH]1`, the outcome [1] is reported as “inactive” and the Potency [6] is reported as “inactive”.

In the case of `O=c1oc(Cl)c(Cl)c2ccccc12`, the Potency [6] is reported as 7.52 µM (active) and the outcome [7] is reported as “inactive”.

With `c1ccc2c(c1)-c1cccc3cccc-2c13` the outcome [8] was “inactive”, the outcome [9] was “inactive” and the Potency [10] was “inactive”.

For `c1ccc(Nc2ccc3ccccc3c2)cc1`, the outcome [11] was “inactive”, the outcome [8] was “inactive” and the Potency [12] was “inactive”. The Potency [13] was “inactive”, the activation [3] was 5.18% (inactive) and -0.414% (inactive) and the activation [14] was -2.76% (inactive) and -2.2% (inactive).

In the case of `CC(=O)/C=C/c1ccccc1`, the outcome [11] is reported as “inactive”, the outcome [8] is reported as “inactive” and the outcome [9] is reported as “inactive”. The Potency [10] was “inactive”, the max response [15] was -2.3% and the outcome [16] was “inactive”. For the same compound, the activation [17] was -0.449% (inactive), the max response [18] was -0.846% (inactive) and the outcome [19] was “inactive”.

In the case of `COc1ccc2c(c1)CCC1C2CC[C@@]2(C)C1CC[C@@H]2NCCCCCCN1C(=O)C=CC1=O` (stereo partly drawn), the outcome [7] is reported as “inactive”.

For `Oc1ccccc1Cl`, the outcome [11] was “inactive”, the outcome [8] was “inactive” and the outcome [9] was “inactive”. The Potency [10] was “inactive”, the max response [15] was 8.5% and the outcome [16] was “inactive”. For the same compound, the activation [17] was 0.249% (inactive), the max response [18] was 0.452% (inactive) and the outcome [19] was “inactive”.

For `N#C/C(=C\c1ccc(O)c(O)c1)C(=O)NCCCNC(=O)/C(C#N)=C/c1ccc(O)c(O)c1`, the Potency [20] was 2.24 µM (active).

In the case of `COC1=CC(=O)OC(CCc2ccc3c(c2)OCO3)C1` (stereo not drawn), the outcome [11] is reported as “inactive”, the Potency [12] is reported as “inactive” and the Potency [13] is reported as “inactive”. The activation [14] was 3.34% (inactive) and the activation [17] was 9.51% (inactive).

For `COc1cc([C@@H]2c3cc4c(cc3[C@H](O)C3COC(=O)[C@@H]32)OCO4)cc(OC)c1OC` (stereo partly drawn), the Potency [20] was 12.6 µM (active) and the Potency [5] was 0.0465 µM (active).

In the case of `Brc1c(Br)c(Br)c2n[nH]nc2c1Br`, the outcome [2] is reported as “inactive”.

In the case of `CCOC(=O)c1ccccc1N`, the outcome [11] is reported as “inactive”, the outcome [8] is reported as “inactive” and the Potency [12] is reported as “inactive”. For the same compound, the Potency [13] was “inactive”, the activation [3] was -0.579% (inactive) and the activation [14] was 0.622% (inactive). For the same compound, the outcome [9] was “inactive”, the Potency [10] was “inactive” and the max response [15] was -10.9%. For the same compound, the outcome [16] was “inactive”, the activation [17] was 1.49% (inactive) and the max response [18] was -1.87% (inactive). For the same compound, the outcome [19] was “inactive”.

For `CN1[C@@H](CC(=O)c2ccccc2)CCC[C@H]1C[C@H](O)c1ccccc1`, the Potency [20] was 10 µM (active).

For `NC1C=CC=C(C(=O)O)C1` (stereo not drawn), the outcome [2] was “inactive”.

With `CC(C)COC(=O)c1ccccc1C(=O)OCC(C)C` the Potency [12] was “inactive”, the Potency [13] was “inactive” and the activation [3] was -1.69% (inactive). The activation [14] was -1.08% (inactive), the max response [15] was -12.5% and the outcome [16] was “inactive”. For the same compound, the activation [17] was 0.543% (inactive), the max response [18] was -3.74% (inactive) and the outcome [19] was “inactive”.

For `CCCCCCCCCC[Si](C)(C)CCC(=O)NC(Cc1ccc(C)cc1)c1ccccc1` (stereo not drawn), the Potency [20] was 2.24 µM (active) and the outcome [1] was “inactive”.
